Measured values from PubChem BioAssay (EPA / NIEHS).
Results filed as inconclusive are left out. More than one record can exist for a structure, and the calls need not agree. Calls of active or inactive are those of the source. The calls were made as follows: active = hit-call score of the fitted dose curve at least 0.9, where 1 is the maximum; inconclusive = response in the unintended direction; inactive = score below 0.9.

Target: Peroxisome proliferator-activated receptor gamma (Homo sapiens) (UniProt P37231)
Sequence (P37231 whole entry, looked up): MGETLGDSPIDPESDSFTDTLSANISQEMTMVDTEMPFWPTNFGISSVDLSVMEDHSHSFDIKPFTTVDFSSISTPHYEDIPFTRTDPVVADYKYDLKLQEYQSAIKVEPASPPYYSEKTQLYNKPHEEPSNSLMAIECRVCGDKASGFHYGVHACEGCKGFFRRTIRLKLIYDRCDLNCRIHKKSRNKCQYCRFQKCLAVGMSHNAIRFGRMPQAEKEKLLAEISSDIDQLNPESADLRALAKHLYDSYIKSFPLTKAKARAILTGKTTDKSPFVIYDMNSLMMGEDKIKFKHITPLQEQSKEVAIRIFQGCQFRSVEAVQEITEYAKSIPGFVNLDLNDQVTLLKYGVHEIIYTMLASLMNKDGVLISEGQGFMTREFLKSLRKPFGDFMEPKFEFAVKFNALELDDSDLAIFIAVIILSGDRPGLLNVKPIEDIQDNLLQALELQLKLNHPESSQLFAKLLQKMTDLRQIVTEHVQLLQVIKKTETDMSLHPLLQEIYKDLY
Test: ATG_PPARg_TRANS: Attagene TRANS-FACTORIAL HepG2 Assay for human Peroxisome Proliferator-activated Receptor-gamma (PPARg) (AID 2283007)
Procedure: ATG_TRANS is a cell-based, multiplexed-readout assay that uses HepG2, a human liver cell line, with measurements taken at 24 hours after chemical dosing in a 24-well plate.ATG_PPARg_TRANS is one of 30 assay component(s) measured or calculated from the ATG_TRANS assay. It is designed to make measurements of mRNA induction, a form of inducible reporter, as detected with fluorescence intensity signals by Reverse transcription polymerase chain reaction (RT-PCR) and Capillary electrophoresis technology.Data from the assay component ATG_PPARg_TRANS was analyzed into 1 assay endpoint. This assay endpoint, ATG_PPARg_TRANS, was analyzed in the positive analysis fitting direction relative to DMSO as the negative control and baseline of activity. Using a type of inducible reporter, measures of mRNA for gain-of-signal activity can be used to understand the reporter gene at the transcription factor-level as they relate to the gene PPARG. Furthermore, this assay endpoint can be referred to as a primary readout, because this assay has produced multiple assay endpoints where this one serves a reporter gene function. To generalize the intended target to other relatable targets, this assay endpoint is annotated to the nuclear receptor intended target family, where the subfamily is non-steroidal.
Human liver HepG2 cells are transiently transfected with multiple reporter transcription units (MRTUs) in 6-well plates using FuGene 6 reagent (Roche; 3 ml FuGene/1 mg DNA). The MRTU constructs are regulated by a cis-regulating element (promoter). […] A major difference between the CIS and TRANS system is that in CIS activities of endogenous TFs are measured, whereas the TRANS assay evaluates changes in activities of exogenous, chimeric NR-Gal4 proteins. […] At the end of 24 hour incubation, total RNA was isolated using TriZol reagent (Invitrogen). The isolated RNA is then reverse-transcribed using oligo(dT) primer and Mo-MLV reverse transcriptase (Invitrogen) with DNAse I (Ambion) treatment for 30 min. The one-tenth of the produced cDNA was amplified by PCR using Taq DNA polymerase (Invitrogen) and two reporter sequence-specific primers. The PCR products were fluorescently labeled by primer extension with 6-arboxyfluorescein (6-FAM) 5'-labeled reporter sequence-specific primer (2 min at 95 C, 20 s at 68 C and 10 min at 72 C) and these products were digested with 5U of HpaI (New England Biolabs) for 2h at 37 C. The fragments were purified using Qiaquick PCR columns (Qiagen), analyzed on an ABI 3130xL genetic analyzer (Applied Biosystems) with peak positions identified by using a set of X-rhodamine (ROX)-labeled MapMarker1000 molecular weight standards (BioVentures). The raw capillary electrophoresis data was processed using Attagraph software (Attagene).

**Q.** How did the outcome turn out when `COP(=S)(OC)Oc1ccc([N+](=O)[O-])cc1` was run?
**A.** The outcome was “inactive”.

**Q.** How did the AC50 turn out when `COP(=S)(OC)Oc1ccc(SC)c(C)c1` was run?
**A.** Its AC50 is 33.3 µM (active).

**Q.** How did the AC50 turn out when `Oc1ccc(Cl)cc1Cc1ccccc1` was run?
**A.** Its AC50 is 8.85 µM (active) [middle of 4 runs].

**Q.** What about the outcome of the same molecule?
**A.** The outcome was “inactive”.

**Q.** With `CCCN(CCOc1c(Cl)cc(Cl)cc1Cl)C(=O)n1ccnc1` as the molecule, how does the outcome read?
**A.** Its outcome is “inactive”.

**Q.** `CC(C)OC(=O)Nc1cccc(Cl)c1` was tested. Which AC50 did it give?
**A.** The AC50 was 50 µM (active).

**Q.** For `COP(=O)(OC)OC=C(Cl)Cl`, which outcome is on record?
**A.** Its outcome is “inactive”.

**Q.** With `CCOC1Oc2ccc(OS(C)(=O)=O)cc2C1(C)C` (stereo not given) as the molecule, how does the outcome read?
**A.** The outcome was “inactive”.

**Q.** With `CCOCN(C(=O)CCl)c1c(C)cccc1CC` as the molecule, how does the AC50 read?
**A.** Its AC50 is 1.23 µM (active).

**Q.** For `N#Cc1c(Cl)c(Cl)c(Cl)c(C#N)c1Cl`, which outcome is on record?
**A.** The outcome was “inactive”.

**Q.** With `O=C(Nc1ccccc1)Nc1cnns1` as the molecule, how does the outcome read?
**A.** The outcome was “inactive”.

**Q.** `CC(C)(C)C(O)/C(=C\c1ccc(Cl)cc1Cl)n1cncn1` (stereo not given) was tested. Which outcome did it give?
**A.** The outcome was “inactive”.

**Q.** Which outcome does the source give for `ClC1C(Cl)C(Cl)C(Cl)C(Cl)C1Cl` (stereo not given) here?
**A.** Its outcome is “inactive”.

**Q.** Which outcome does the source give for `COC(=O)c1ccccc1S(=O)(=O)NC(=O)N(C)c1nc(C)nc(OC)n1` here?
**A.** The outcome was “inactive”.

**Q.** For `CNC(=O)Oc1cccc(N=CN(C)C)c1`, which outcome is on record?
**A.** Its outcome is “inactive”.

**Q.** For `O=[N+]([O-])/N=C1\NCCN1Cc1ccc(Cl)nc1`, which outcome is on record?
**A.** The outcome was “inactive”.

**Q.** For `CNC(=O)/C=C(\C)OP(=O)(OC)OC`, which outcome is on record?
**A.** The outcome was “inactive”.

**Q.** For `CCc1ccc(C(=O)NN(C(=O)c2cc(C)cc(C)c2)C(C)(C)C)cc1`, which outcome is on record?
**A.** Its outcome is “inactive”.

**Q.** Which outcome does the source give for `CN1CSC(=S)N(C)C1` here?
**A.** The outcome was “inactive”.

**Q.** With `Oc1cc(Cl)ccc1Oc1ccc(Cl)cc1Cl` as the molecule, how does the outcome read?
**A.** Its outcome is “inactive”.

**Q.** What about the AC50 of the same molecule?
**A.** The AC50 was 11.1 µM (active) [middle of 6 runs].

**Q.** `O=C(O)CCCOc1ccc(Cl)cc1Cl` was tested. Which AC50 did it give?
**A.** The AC50 was 34.5 µM (active).

**Q.** What about the outcome of the same molecule?
**A.** Its outcome is “inactive”.

**Q.** How did the outcome turn out when `CC(C)(C)C(O)C(Oc1ccc(Cl)cc1)n1cncn1` (stereo not given) was run?
**A.** The outcome was “inactive”.

**Q.** How did the outcome turn out when `COC(=O)c1ccccc1CS(=O)(=O)NC(=O)Nc1nc(OC)cc(OC)n1` was run?
**A.** The outcome was “inactive”.

**Q.** `C#CCN1C(=O)COc2cc(F)c(N3C(=O)C4=C(CCCC4)C3=O)cc21` was tested. Which AC50 did it give?
**A.** Its AC50 is 50 µM (active).

**Q.** How did the outcome turn out when `N#CN` was run?
**A.** Its outcome is “inactive”.

**Q.** With `CCC(C)(NC(=O)c1cc(Cl)c(C)c(Cl)c1)C(=O)CCl` (stereo not given) as the molecule, how does the AC50 read?
**A.** The AC50 was 0.878 µM (active).

**Q.** For `Clc1ccccc1-c1nnc(-c2ccccc2Cl)nn1`, which AC50 is on record?
**A.** The AC50 was 64.7 µM (active).

**Q.** `CCOc1nc(NC)nc(NC(=O)NS(=O)(=O)c2ccccc2C(=O)OC)n1` was tested. Which outcome did it give?
**A.** The outcome was “inactive”.

**Q.** How did the outcome turn out when `O=S1OCC2C(CO1)C1(Cl)C(Cl)=C(Cl)C2(Cl)C1(Cl)Cl` (stereo not given) was run?
**A.** The outcome was “inactive”.

**Q.** `CCN(CC)C(=O)SCc1ccc(Cl)cc1` was tested. Which AC50 did it give?
**A.** Its AC50 is 37.1 µM (active).

**Q.** For `OCCOc1ccccc1`, which outcome is on record?
**A.** Its outcome is “inactive”.

**Q.** Which AC50 does the source give for `CC(C)N(C(=O)COc1nnc(C(F)(F)F)s1)c1ccc(F)cc1` here?
**A.** The AC50 was 14.3 µM (active).

**Q.** How did the outcome turn out when `[2H]C1([2H])[n+]2ccccc2-c2cccc[n+]2C1([2H])[2H]` was run?
**A.** The outcome was “inactive”.

**Q.** How did the AC50 turn out when `O=[N+]([O-])c1c(Cl)c(Cl)c(Cl)c(Cl)c1Cl` was run?
**A.** The AC50 was 16.4 µM (active).

**Q.** Which outcome does the source give for `O=C1c2ccccc2C(=O)N1SC(Cl)(Cl)Cl` here?
**A.** The outcome was “inactive”.

**Q.** `Cc1cc(C)nc(NC(=O)NS(=O)(=O)c2ccccc2C(=O)OC2COC2)n1` was tested. Which outcome did it give?
**A.** Its outcome is “inactive”.

**Q.** How did the AC50 turn out when `CC1(C)C(C=C(Cl)Cl)C1C(=O)OC(C#N)c1ccc(F)c(Oc2ccccc2)c1` (stereo not given) was run?
**A.** The AC50 was 20.9 µM (active).

**Q.** How did the outcome turn out when `CCCN(CCC)c1c([N+](=O)[O-])cc(C(F)(F)F)cc1[N+](=O)[O-]` was run?
**A.** Its outcome is “inactive”.
